# Biological target: High affinity nerve growth factor receptor (Homo sapiens) (UniProt P04629)
# Settings: at 1 µM
# 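Further: each value is the mean percent inhibition of TRKA.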
# High affinity nerve growth factor receptor (Homo sapiens), sequence (P04629 33-796 limits assumed): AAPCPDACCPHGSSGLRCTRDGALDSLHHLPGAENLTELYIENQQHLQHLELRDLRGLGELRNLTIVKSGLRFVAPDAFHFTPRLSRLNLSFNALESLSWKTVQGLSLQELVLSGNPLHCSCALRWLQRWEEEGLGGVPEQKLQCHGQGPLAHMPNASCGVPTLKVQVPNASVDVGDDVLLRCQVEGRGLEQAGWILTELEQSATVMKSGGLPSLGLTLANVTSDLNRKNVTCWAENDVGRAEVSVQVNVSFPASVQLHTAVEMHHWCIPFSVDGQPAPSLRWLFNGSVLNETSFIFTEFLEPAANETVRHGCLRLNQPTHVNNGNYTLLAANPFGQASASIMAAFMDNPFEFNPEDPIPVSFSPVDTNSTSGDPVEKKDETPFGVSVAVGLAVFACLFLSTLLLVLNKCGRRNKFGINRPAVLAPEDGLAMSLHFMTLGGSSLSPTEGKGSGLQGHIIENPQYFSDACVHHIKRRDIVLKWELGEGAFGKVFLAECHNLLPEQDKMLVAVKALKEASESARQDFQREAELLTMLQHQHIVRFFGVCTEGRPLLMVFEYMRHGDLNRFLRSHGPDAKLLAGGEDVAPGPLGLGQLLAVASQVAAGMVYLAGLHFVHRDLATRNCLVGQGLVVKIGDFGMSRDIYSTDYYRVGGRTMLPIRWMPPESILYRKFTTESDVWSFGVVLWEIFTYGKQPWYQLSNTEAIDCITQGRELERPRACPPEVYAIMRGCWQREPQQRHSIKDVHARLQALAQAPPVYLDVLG
row,Structure (SMILES),inhibition
1,O=C1Nc2ccc(I)cc2C1=Cc1cc(Br)c(O)c(Br)c1,7.89%
2,CCS(=O)(=O)c1ccc(OC)c(Nc2ncc(-c3cccc(-c4ccccc4F)c3)o2)c1,26%
3,COc1ccc(-c2ccc3c(NC(=O)C4CC4)n[nH]c3n2)cc1,2.48%
4,CCc1ccc(Oc2nccc(-c3c(-c4ccc(F)cc4)ncn3C3CCNCC3)n2)cc1,3.03%
5,NCc1ccc(-n2c(-c3nonc3N)nc3cnccc32)cc1,2.81%
6,CN1CCN(CCCNc2nc3ccc(Oc4ccc(NC(=O)Nc5cc(C(F)(F)F)ccc5F)cc4)cc3[nH]2)CC1,34%
7,NS(=O)(=O)c1ccc(Nc2cc(-c3ccc(O)c(F)c3)n[nH]2)cc1,36.2%
8,NS(=O)(=O)c1ccc(N/N=C2\C(=O)Nc3ccc(-c4cnco4)cc32)cc1,36.1%
9,CCc1cccc(CC)c1/C=C/c1cncc(C(=O)NC)c1,1.65%
10,FC(F)(F)c1cccc(Nc2nccc(-c3cnn4nc(-c5ccccc5)ccc34)n2)c1,-0.33%
11,COc1ccc2cc(-c3c(-c4ccncc4)nc(-c4ccc([S+](C)[O-])cc4C)n3C)ccc2c1 (stereo not drawn),-0.68%
12,CCS(=O)(=O)c1ccc(OC)c(Nc2ncc(-c3ccccc3Cl)o2)c1,5.58%
13,C[C@@H](Oc1cc(-n2cnc3ccc(OCC4CCN(C)CC4)cc32)sc1C(N)=O)c1ccccc1Cl,5.94%
14,C[C@@H](Oc1cc(-n2cnc3ccc(OC4CCN(C)CC4)cc32)sc1C(N)=O)c1ccccc1Cl,8.12%
15,CCN(CC)Cc1ccc(Nc2nccc(-c3cnn4ncccc34)n2)cc1,12.1%
16,Fc1ccc(-c2ncn(CCCN3CCOCC3)c2-c2ccncc2)cc1,-2.74%
17,Fc1ccc(-c2nc3n(c2-c2ccncc2)CCS3)cc1,1.45%

row,Structure (SMILES),inhibition
1,Fc1ccc(-c2ncn(C3CCNCC3)c2-c2ccnc(Oc3ccc4c(c3)OCO4)n2)cc1,4.38%
2,Fc1ccc(-c2c(-c3ccncc3)nc3n2CCS3)cc1,-0.43%
3,O=C(Nc1n[nH]c2nc(-c3ccc(O)cc3)c(Br)cc12)C1CC1,12.3%
4,CN(C)CCOc1ccc(-c2cc(-c3ccc4c(c3)CCC4=NO)c(-c3ccncc3)o2)cc1,-2.77%
5,COc1ccc(C2=C(N3CCc4ccccc43)C(=O)NC2=O)cc1,3.66%
6,CN(c1ccc(NC(=O)Nc2c(Cl)cccc2Cl)cc1)c1ccnc(Nc2cccc(CS(C)(=O)=O)c2)n1,68.7%
7,Cc1ccc(C(=O)NC2CCC2)cc1-c1ccc(C(=O)NCC2CC2)cc1,3.19%
8,COc1cccc(-n2cnc3c(N/N=C/c4ccncc4)ncnc32)c1,7.04%
9,Cc1ccc(C(=O)NC(C)C)cc1-c1ccc(C(=O)NCC2CC2)cc1,0.4%
10,NC(=O)Cc1ccccc1Oc1nccc(-c2c(-c3ccc(F)cc3)ncn2C2CCNCC2)n1,1.31%
11,O=C1Nc2ccccc2/C1=C/Nc1ccc(-n2cncn2)cc1,44.2%
12,c1ccc(Oc2ccc(Nc3ncc(-c4ccccc4)o3)cc2)cc1,3.28%
13,COc1cc2ncn(-c3cc(OCc4ccccc4C(F)(F)F)c(C(C)=O)s3)c2cc1OC,1.61%
14,COc1ccc2ncn(-c3cc(O[C@H](C)c4ccccc4Cl)c(C(N)=O)s3)c2c1,4.03%
15,CN(C)c1ccc2c(c1)/C(=C/Nc1ccc(S(N)(=O)=O)cc1)C(=O)N2,46.2%
16,COc1cc2ncn(-c3cc(OCc4cccs4)c(C(N)=O)s3)c2cc1OC,8.7%
